In PubChem BioAssay (EPA / NIEHS) one finds outcome and AC50 data, which are given here for six compounds.

Inconclusive results are not listed. Calls of active or inactive are those of the source. The calls were made as follows, unless noted: active = hit-call score of the fitted dose curve at least 0.9, where 1 is the maximum; inactive = score below 0.9.

Read-out in assay [1]: E-selectin (Homo sapiens) (UniProt P16581)
The assay is described as follows: BSK_3C_Eselectin: BioMAP Diversity Plus: 3C Assay for Eselectin Biomarker Activity (AID 2283015).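 Also: cell surface E-selectin protein quantified by ELISA 24 h after dosing.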 The conditions noted are these: primary human endothelial cells (HUVEC); actives raise or lower the signal. The procedure, abridged:
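Primary human umbilical vein endothelial cells (3C system) were dosed with chemical and cell-surface E-selectin measured by ELISA 24 h later. Bidirectional curve fitting used DMSO as negative control and baseline.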

Read-out in assay [2]: Interleukin-1 alpha (IL1a), IL1A (gene 3552)
In words: BSK_BE3C_IL1a: BioMAP Diversity Plus: BE3C Assay for Interleukin-1 alpha (IL1a) Biomarker Activity (AID 2283016). The note with it: primary human bronchial epithelial cells; actives raise or lower the signal. The procedure, abridged:
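Signal from IL-1a ELISA, taken 24 h after chemical dosing of human bronchial epithelial cells, is compared with DMSO as baseline using bidirectional curve fitting.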

Read-out in assay [3]: Monocyte Chemoattractant Protein-1 (MCP1), CCL2 (gene 6347)
The assay is described as follows: BSK_3C_MCP1: BioMAP Diversity Plus: 3C Assay for Monocyte Chemoattractant Protein-1 (MCP1) Biomarker Activity (AID 2283017). The note with it: primary human endothelial cells (HUVEC); actives raise or lower the signal. The procedure, abridged:
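Primary human umbilical vein endothelial cells (3C system) were exposed to test chemical for 24 h, after which MCP-1 was quantified by ELISA. Activity was fitted bidirectionally against DMSO as negative control and baseline.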

Read-out in assay [4]: Monocyte Chemoattractant Protein-1 (MCP1), CCL2 (gene 6347)
In words: BSK_4H_MCP1: BioMAP Diversity Plus: 4H Assay for Monocyte Chemoattractant Protein-1 (MCP1) Biomarker Activity (AID 2283018). The note with it: primary human endothelial cells (HUVEC); actives raise or lower the signal. The procedure, abridged: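 Endothelial cells from umbilical vein were treated with test chemical, then after 24 h MCP-1 levels were quantified by ELISA; endpoint values came from bidirectional fitting with DMSO as baseline of activity.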

Read-out in assay [5]: Human Leukocyte Antigen - DR isotype (HLADR), HLA-DRA (gene 3122)
The assay is described as follows: BSK_3C_HLADR: BioMAP Diversity Plus: 3C Assay for Human Leukocyte Antigen - DR isotype (HLADR) Biomarker Activity (AID 2283019).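 As to outcome: ELISA of cell-surface HLA-DR on HUVEC 24 h after dosing.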 The note with it: primary human endothelial cells (HUVEC); actives raise or lower the signal. The procedure, abridged:
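Primary human umbilical vein endothelial cells (3C system) were dosed with compound and cell-surface HLA-DR was quantified by ELISA at 24 h. Activity was fitted bidirectionally against DMSO as negative control and baseline.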

Read-out in assay [6]: Interleukin-8 (IL8), CXCL8 (gene 3576)
The assay is described as follows: BSK_3C_IL8: BioMAP Diversity Plus: 3C Assay for Interleukin-8 (IL8) Biomarker Activity (AID 2283020). The conditions noted are these: primary human endothelial cells (HUVEC); actives raise or lower the signal. The procedure, abridged: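 Endothelial primary cells of human umbilical vein origin are dosed with chemical; after 24 h the IL-8 biomarker is measured by ELISA, and concentration–response is fitted in both directions versus DMSO.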

Read-out in assay [7]: Monokine induced gamma interferon (MIG), CXCL9 (gene 4283)
In words: BSK_3C_MIG: BioMAP Diversity Plus: 3C Assay for Monokine induced gamma interferon (MIG) Biomarker Activity (AID 2283021). The conditions noted are these: primary human endothelial cells (HUVEC); actives raise or lower the signal. The procedure, abridged:
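Endothelial primary cells (human umbilical vein) are dosed with test chemical in the 3C system. MIG levels are measured by ELISA at 24 h and fitted in both directions relative to DMSO.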

Assay [8] in a line: BSK_3C_SRB: Viability Assessment in the BioMAP Diversity Plus: 3C Assay (AID 2283023).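 Also: fitted both ways against DMSO so a hit may be signal rise or drop.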 The conditions noted are these: primary human endothelial cells (HUVEC). The procedure, abridged:
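Primary human umbilical vein endothelial cells in the 3C system were read 24 h after compound dosing. Total protein was stained with 0.1% sulforhodamine B after 10% TCA fixation and read at 560 nm, with bidirectional fitting against DMSO as baseline.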

Read-out in assay [9]: Matrix Metallopeptidase 1 (MMP1), MMP1 (gene 4312)
The assay is described as follows: BSK_BE3C_MMP1: BioMAP Diversity Plus: BE3C Assay for Matrix Metallopeptidase 1 (MMP1) Biomarker Activity (AID 2283024). The conditions noted are these: primary human bronchial epithelial cells; actives raise or lower the signal. The procedure, abridged: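 MMP1 signal, measured by ELISA after a 24 h chemical exposure of human primary bronchial epithelial cells, is analysed with bidirectional fitting using DMSO as negative control.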

Assay [10] is described as follows: BSK_3C_Vis: BioMAP Diversity Plus: 3C Assay for Morphology Visualization (AID 2283025).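 Also: fitted both ways so gain or loss versus DMSO counts.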 The conditions noted are these: primary human endothelial cells (HUVEC). The procedure, abridged: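 Morphology read by light microscopy serves as a background control for the multiplexed 3C assay in human umbilical vein endothelial cells, taken 24 h after dosing, with DMSO as the negative control and bidirectional curve fitting.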

Read-out in assay [11]: Pselectin, SELP (gene 6403)
The assay is described as follows: BSK_4H_Pselectin: BioMAP Diversity Plus: 4H Assay for Pselectin Biomarker Activity (AID 2283026). The note with it: primary human endothelial cells (HUVEC); actives raise or lower the signal. The procedure, abridged: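 Endothelial primary cells (human umbilical vein) are dosed, incubated 24 h, and assayed for surface P-selectin by ELISA; responses in either direction are fitted relative to the DMSO negative control.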

A short description of assay [12]: BSK_4H_SRB: Viability Assessment in the BioMAP Diversity Plus: 4H Assay (AID 2283027).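 Also: cells exposed to compound for 24 h before staining.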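 As to AC50: curves fitted both ways versus DMSO so AC50 may be loss or gain.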 The note with it: primary human endothelial cells (HUVEC). The procedure, abridged: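 Cytotoxicity readout: sulforhodamine B (0.1%) staining of total protein after 10% TCA fixation, measured at 560 nm in human umbilical vein endothelium at 24 h. DMSO set the baseline; fitting was bidirectional.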

Read-out in assay [13]: Thrombomodulin, THBD (gene 7056)
In words: BSK_3C_Thrombomodulin: BioMAP Diversity Plus: 3C Assay for Thrombomodulin Biomarker Activity (AID 2283029). The conditions noted are these: primary human endothelial cells (HUVEC); actives raise or lower the signal. The procedure, abridged: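 Endothelial cells from umbilical vein are dosed with test chemical and incubated 24 h. Thrombomodulin is then quantified by ELISA, with DMSO serving as negative control and activity baseline.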

Read-out in assay [14]: Urokinase-type plasminogen activator receptor (uPAR), PLAUR (gene 5329)
In words: BSK_4H_uPAR: BioMAP Diversity Plus: 4H Assay for Urokinase-type plasminogen activator receptor (uPAR) Biomarker Activity (AID 2283030). The conditions noted are these: primary human endothelial cells (HUVEC); actives raise or lower the signal. The procedure, abridged: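 Primary human umbilical vein endothelial cells were exposed to chemical for 24 h before cell-surface uPAR was quantified by ELISA. Activity was fitted bidirectionally against the DMSO negative control baseline.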

For assay [15], the target named is human Retinoid X Receptor beta (RXRb), RXRB (gene 6257) (UniProt P28702). The assay is described as follows: ATG_RXRb_TRANS: Attagene TRANS-FACTORIAL HepG2 Assay for human Retinoid X Receptor beta (RXRb) (AID 2283013; active = hit-call score of the fitted dose curve at least 0.9, where 1 is the maximum). The procedure, abridged: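 Chimeric receptor-Gal4 activity was assessed in transiently transfected human HepG2 cells after 24 h exposure. Transcripts from GAL4-UAS reporters were quantified by fluorescent RT-PCR and capillary electrophoresis, with DMSO as negative control and baseline.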
Chain of human Retinoid X Receptor beta (RXRb), RXRB (gene 6257) (P28702 whole entry, looked up, the tested form may be a part): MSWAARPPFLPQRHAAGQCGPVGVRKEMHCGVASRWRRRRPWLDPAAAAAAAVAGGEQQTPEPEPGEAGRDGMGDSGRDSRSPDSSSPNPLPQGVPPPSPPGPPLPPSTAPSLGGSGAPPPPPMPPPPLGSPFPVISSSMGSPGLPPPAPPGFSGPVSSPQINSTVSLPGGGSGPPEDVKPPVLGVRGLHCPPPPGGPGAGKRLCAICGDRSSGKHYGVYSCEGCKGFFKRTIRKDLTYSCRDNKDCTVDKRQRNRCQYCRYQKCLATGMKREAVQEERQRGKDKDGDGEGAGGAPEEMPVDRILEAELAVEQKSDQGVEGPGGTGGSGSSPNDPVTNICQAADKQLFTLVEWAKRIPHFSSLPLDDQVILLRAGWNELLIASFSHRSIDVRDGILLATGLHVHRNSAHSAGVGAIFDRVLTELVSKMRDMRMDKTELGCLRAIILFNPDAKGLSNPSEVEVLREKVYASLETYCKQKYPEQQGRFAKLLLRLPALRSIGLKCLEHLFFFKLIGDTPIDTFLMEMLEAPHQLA

Assay [16] deals with human Vitamin D Receptor (VDR), VDR (gene 7421) (UniProt P11473). The assay is described as follows: ATG_VDR_TRANS: Attagene TRANS-FACTORIAL HepG2 Assay for human Vitamin D Receptor (VDR) (AID 2283022; active = hit-call score of the fitted dose curve at least 0.9, where 1 is the maximum). The procedure, abridged:
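HepG2 cells were transiently transfected with multiple GAL4-UAS reporter units, so signal reflects exogenous chimeric receptor-Gal4 activity. After 24 h compound exposure, reporter mRNA was measured by RT-PCR, fluorescent labelling and capillary electrophoresis, fitted for gain of signal versus DMSO.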

Assay [17] in a line: BSK_BE3C_SRB: Viability Assessment in the BioMAP Diversity Plus: BE3C Assay (AID 2283028). The conditions noted are these: primary human bronchial epithelial cells. The procedure, abridged: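 Human primary bronchial epithelial cells were exposed to test chemicals for 24 h. Total protein in parallel cultures was then measured by staining with 0.1% sulforhodamine B after 10% TCA fixation, with absorbance read at 560 nm. Activity was fitted bidirectionally against DMSO.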

Chain of E-selectin (Homo sapiens) (P16581 whole entry, looked up): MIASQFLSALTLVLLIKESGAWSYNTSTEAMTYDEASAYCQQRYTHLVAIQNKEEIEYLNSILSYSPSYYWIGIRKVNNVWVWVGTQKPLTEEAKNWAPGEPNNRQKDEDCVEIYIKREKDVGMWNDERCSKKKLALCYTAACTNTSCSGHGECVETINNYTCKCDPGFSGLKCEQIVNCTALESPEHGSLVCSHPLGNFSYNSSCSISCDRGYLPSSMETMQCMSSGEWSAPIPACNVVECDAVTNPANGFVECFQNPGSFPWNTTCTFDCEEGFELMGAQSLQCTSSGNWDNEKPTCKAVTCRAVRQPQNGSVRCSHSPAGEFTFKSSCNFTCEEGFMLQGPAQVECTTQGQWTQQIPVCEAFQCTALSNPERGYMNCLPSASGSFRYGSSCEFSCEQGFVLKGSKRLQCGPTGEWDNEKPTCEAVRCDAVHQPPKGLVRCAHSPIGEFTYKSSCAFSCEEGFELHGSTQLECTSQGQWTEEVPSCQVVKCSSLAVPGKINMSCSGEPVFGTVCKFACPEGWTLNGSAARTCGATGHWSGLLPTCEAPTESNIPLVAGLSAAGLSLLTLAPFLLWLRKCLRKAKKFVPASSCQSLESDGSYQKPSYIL
Chain of human Vitamin D Receptor (VDR), VDR (gene 7421) (P11473 whole entry, looked up, the tested form may be a part): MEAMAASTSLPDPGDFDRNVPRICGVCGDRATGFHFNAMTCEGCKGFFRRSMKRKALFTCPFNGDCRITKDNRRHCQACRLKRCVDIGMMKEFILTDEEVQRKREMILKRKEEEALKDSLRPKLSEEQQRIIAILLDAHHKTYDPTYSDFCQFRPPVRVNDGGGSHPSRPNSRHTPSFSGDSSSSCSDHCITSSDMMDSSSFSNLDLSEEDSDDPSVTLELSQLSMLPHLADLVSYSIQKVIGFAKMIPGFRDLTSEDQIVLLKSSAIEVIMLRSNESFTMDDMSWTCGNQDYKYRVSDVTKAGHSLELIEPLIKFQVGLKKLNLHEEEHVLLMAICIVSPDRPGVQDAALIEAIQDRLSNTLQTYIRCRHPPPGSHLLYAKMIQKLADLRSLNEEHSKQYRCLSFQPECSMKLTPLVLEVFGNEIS

Regarding `Cc1cccc(Nc2cc(Cl)nc(SCC(=O)O)n2)c1C`, the result in [1], in assay [2], in assay [3], in assay [4], in [5] and in assay [6] was inactive. Moreover, the result in assay [7], in [8], in [9], in assay [10], in assay [11] and in [12] was inactive. Moreover, the result in assay [13] and in assay [14] was inactive.
As for `Cc1c(C(=O)O)c(O)cc2c1C(=O)c1c(O)c([C@@H]3O[C@H](CO)[C@@H](O)[C@H](O)[C@H]3O)c(O)c(O)c1C2=O`, the compound was classed as inactive in assay [15], in assay [1], in assay [2], in [3], in assay [4] and in [5]. Moreover, the outcome in [6], in assay [7], in assay [16], in [8], in assay [9] and in assay [10] was inactive. In addition, the outcome in [11], in [12], in [13] and in assay [14] was inactive.
Take `Cc1nc(-c2ccc3c(c2)CCN(CCC2CCC(NC(=O)/C=C/c4ccc(F)cc4)CC2)CC3)no1` (centres undefined): the outcome in assay [1], in assay [2], in assay [3], in assay [4], in assay [7] and in assay [9] was inactive. For the same compound, the result in assay [17] and in [14] was inactive. Further, the AC50 is 5.83 µM (active) in assay [5]; 7.5 µM (active) in assay [6]; 6.26 µM (active) in [8]; 6.4 µM (active) in assay [10]; 5.65 µM (active) in assay [11]; 6.89 µM (active) in [12]. In assay [13], the AC50 is 9.3 µM (active).
As to `CCCCCCCCCCC`, the result in assay [1], in assay [2], in assay [3], in [4], in assay [5] and in assay [6] was inactive. In addition, the result in assay [7], in [8], in [9], in [10], in [11] and in assay [12] was inactive. Besides, the result in [17], in assay [13] and in assay [14] was inactive.
Regarding `c1cc(-c2ccncc2)ccn1`, the result in [1], in assay [2], in assay [3], in [4], in assay [5] and in [6] was inactive. The compound was called inactive in [16], in assay [8], in assay [9], in assay [11], in assay [12] and in assay [13]. In addition, in [14], the outcome was inactive. Moreover, the AC50 in assay [10] was 39 µM (active).
With `CCCCOC(=O)CCCCCCCCC(=O)OCCCC`, the compound was classed as inactive in assay [15], in assay [1], in assay [2], in [3], in assay [4] and in assay [5]. In addition, the result in [6], in assay [7], in [8], in assay [9], in assay [10] and in [11] was inactive. Further, the outcome in assay [12], in assay [13] and in [14] was inactive.

The AC50 is the concentration at which the activity in the assay is half-maximal.
